From PubChem BioAssay (NCATS)
Results filed as inconclusive are left out. A number with no mark means an inactive call. The source made the active and inactive calls. Calls come from the whole dose curve.

Assay: Cell Viability - MRC5 (AID 434);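 note: potency reflects cytotoxicity seen as loss of intracellular ATP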
Settings: MRC5 lung fibroblast viability, qHTS
Text: NIH Chemical Genomics Center [NCGC]
NIH Molecular Libraries Screening Centers Network [MLSCN]
National Institutes of Environmental Health Sciences [NIEHS]
National Toxicology Program [NTP]
We have developed a 1536-well cell-based assay for quantitative high throughput screening (qHTS) against a number of cell lines to determine in vitro cytotoxicity of small molecules. This particular assay uses the MRC5 cell line which is derived from normal human lung fibroblasts.
NCGC Assay Protocol Summary:
The CellTiter-Glo luminescent cell viability assay (Promega) is a homogeneous method to measure the number of viable cells in culture. The end point readout of this assay is based on quantitation of intracellular ATP, an indicator of metabolic activity, using the luciferase reaction. Luciferase catalyzes the oxidation of beetle Luciferin to oxyluciferin and light in the presence of ATP. The luminescent signal is proportional to amount of ATP present.
Using the CellTiter-Glo luminescent cell viability assay, the amount of cellular ATP was measured in the MRC5 cell line with complete culture medium following compound treatment for 40 hours. The assay was performed in opaque white Kalypsys 1536-well plates. In the screen, tamoxifen and doxorubicin were used as positive controls. Library compounds were measured for their ability to cause acute toxicity in the cell line, as reflected by a decrease in intracellular ATP levels, in a concentration-dependent manner. Data were normalized to the controls for basal activity (DMSO only) and 100% inhibition (100 uM tamoxifen). AC50 values were determined from concentration-response data modeled with the standard Hill equation.
qHTS protocol for CellTiter Glo MRC5 cellular assay
[Step] [Parameter] [Value] [Description]
1. Reagent; 5 uL; 1500 MRC5 cells/well
2. Time; 5 hr; 37 °C incubation
4. Controls; 23 nL; Tamoxifen 0.34 uM to 100 uM & Doxorubicin 0.02 nM to 100 uM
5. Time; 40 hr; 37 °C incubation
6. Reagent; 5 uL; CellTiter Glo reagent
7. Time; 20 min; Room Temperature
8. Detection; Luminescence; Viewlux plate reader
Keywords: cell viability, cytotoxicity, MRC5 cell line, luminescence, NTPHTS, NTPHTS_NCGC, NIEHS, EPA, DSSTox, MLSMR, MLSCN, NIH Roadmap, qHTS, NCGC
Potency is the fitted concentration of half-maximal effect.

| SMILES | Potency |
| --- | --- |
| CC(=O)c1ccc(Cl)c(Cl)c1Cl | > 92 µM |
| Oc1cc(Cl)cc(Cl)c1Cl | > 92 µM |
| C=Cc1cccc(C)c1 | > 92 µM |
| CC/C=C/C/C=C/C/C=C/CCCCCCCC(=O)OCC | > 92 µM |
| COc1ccc(C)cc1N | > 92 µM |
| O=C(O)c1cc(N=Nc2ccc([N+](=O)[O-])cc2)ccc1O | > 92 µM |
| C=CC(C)(O)CCCC(C)CCCC(C)CCCC(C)C (stereo not given) | > 92 µM |
| c1c[nH]cn1 | > 92 µM |
| C1CCCNCC1 | > 92 µM |
| COc1cc(-c2ccc(N=C=O)c(OC)c2)ccc1N=C=O | > 92 µM |
| Nc1ccc(N)c(Cl)c1 | > 92 µM |
| c1ccc(Nc2cccc3ccccc23)cc1 | > 92 µM |
| CCOc1ccc2nc(N)sc2c1 | > 92 µM |
| c1ccc(CSCc2ccccc2)cc1 | > 92 µM |
| CCOC(=O)C1OC1c1ccccc1 (stereo not given) | > 92 µM |
| CC(=O)OC(C(=O)c1ccccc1)c1ccccc1 (stereo not given) | > 92 µM |
| COc1ccc([N+](=O)[O-])cc1N | > 92 µM |
| CCCCCCCCC1CO1 (stereo not given) | > 92 µM |
| C=CC(=O)CC | > 92 µM |
| Cc1ccc(S(N)(=O)=O)cc1 | > 92 µM |

| SMILES | Potency |
| --- | --- |
| O=C1OC(=O)c2ccccc21 | > 92 µM |
| Brc1ccc(-c2ccccc2)cc1 | > 92 µM |
| CC(C)(C)C(=O)C1C(=O)c2ccccc2C1=O | > 92 µM |
| O=[N+]([O-])c1ccccc1Nc1ccccc1 | > 92 µM |
| O=C(OCc1ccccc1)c1ccccc1O | > 92 µM |
| O=C(O)/C=C/c1ccc(/C=C/C(=O)O)cc1 | > 92 µM |
| CCCCC(CC)COC(=O)COc1ccc(Cl)cc1Cl (stereo not given) | > 92 µM |
| OC1CCCCC1 | > 92 µM |
| O=c1[nH]ncc2ccccc12 | > 92 µM |
| Brc1cc(Br)c(Oc2cc(Br)c(Br)cc2Br)cc1Br | > 92 µM |
| C/C=C1/C(=O)C[C@H]2[C@@H]3CCC4=CC(=O)CC[C@]4(C)[C@H]3CC[C@]12C | > 92 µM |
| S=C(NC1CCCCC1)NC1CCCCC1 | > 92 µM |
| CC(C)S | > 92 µM |
| CCCCOC(=O)COc1ccc(Cl)cc1Cl | > 92 µM |
| NC(=O)Nc1nc2ccccc2[nH]1 | > 92 µM |
| O=C1c2ccccc2C(=O)C1(O)O | 44.8 µM (active) |
| O=CC(=O)c1ccccc1 | > 92 µM |
| Nc1ccc(N=Nc2ccccc2)c(N)c1 | > 92 µM |
| Cc1cccnc1 | > 92 µM |
| Nc1cc(C(=O)O)c(O)c(S(=O)(=O)O)c1 | > 92 µM |
